Four compounds from PubChem BioAssay can be followed below.

Active and inactive are the calls of the source. Unless noted, the rule behind the calls is not given here.

For assay [1], the system named is Wnt5a (protein binding on small-molecule microarray). In words: Wnt5a binders on small-molecule microarray, primary screen, biophysical, 635/667 nm fluorescence (AID 1142).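 Note: fluorescence read at 667 nm with signal to noise per printed feature.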 The note with it: 635 nm fluorescence, higher = more signal.
A short description of assay [2]: cell viability in Huh7 cells, primary screen, cytotoxicity control for HCV replication inhibitor project, CellTiter-Glo luminescence, basal, 48 h (AID 1143).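 Note: Huh7 hepatoma cells carrying a hepatitis C replication reporter with no stimulus; test concentration not given here.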 The note with it: Huh7 HCV replicon, higher = more signal, called active from +8 up or from −8 down. On the technique in general: ATP-based viability assays read luminescence as a measure of living cells.
Assay [3] is described as follows: P. aeruginosa biofilm formation inhibitors, primary screen, PAO1 strain, BacTiter-Glo luminescence, LB-PBS (AID 1144). The note with it: 12 h, higher = more signal.
The nature of assay [4]: CREB reporter modulators without forskolin, primary screen, cell-based, PC12, CRE-LacZ reporter, unstimulated (AID 1145). The note with it: no forskolin, luminescence, 4.5 h, higher = more signal, called active from +8 up or from −8 down.
The nature of assay [5]: CREB reporter modulators under forskolin, primary screen, cell-based, PC12, CRE-LacZ reporter, forskolin-stimulated (AID 1146).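 Note: PC12 cells with 6xCRE LacZ reporter stimulated by forskolin 10 µM; beta-galactosidase reporter signal reflecting CREB driven transcription.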 The note with it: luminescence, 4.5 h, higher = more signal, called active from +8 up or from −8 down.
In assay [6] the target is Streptavidin (Streptomyces avidinii) (UniProt P22629). In words: streptavidin binders on small-molecule microarray, primary screen, artefact control for SMM compound annotation, biophysical, 635/667 nm fluorescence (AID 1147).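 Note: signal reflects streptavidin binding to arrayed compounds as a control protein.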 The note with it: streptavidin binding, higher = more signal.
Sequence of Streptavidin (Streptomyces avidinii) (P22629 whole entry, looked up): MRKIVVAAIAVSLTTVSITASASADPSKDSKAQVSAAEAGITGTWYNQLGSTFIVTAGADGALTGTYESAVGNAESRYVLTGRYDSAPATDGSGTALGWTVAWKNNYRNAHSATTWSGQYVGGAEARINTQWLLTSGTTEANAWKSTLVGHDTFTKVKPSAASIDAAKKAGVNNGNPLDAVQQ
Assay [7] is described as follows: small-molecule binders of probe aInhba, primary screen, biochemical, small-molecule microarray, 635/667 nm fluorescence (AID 1148).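 Note: score merges 667nm spot fluorescence with signal-to-noise for antibody binding to printed compounds.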 The note with it: higher = more signal.
The target of assay [8] is Torsin-1A (Homo sapiens) (UniProt O14656). The assay can be described thus: torsin A binders from cell lysate, primary screen, small-molecule microarray, wild-type, 635/667 nm (AID 1149). The note with it: COS7 hTOR1A-WT lysate, 635 nm fluorescence, higher = more signal.
Sequence of Torsin-1A (Homo sapiens) (O14656 whole entry, looked up): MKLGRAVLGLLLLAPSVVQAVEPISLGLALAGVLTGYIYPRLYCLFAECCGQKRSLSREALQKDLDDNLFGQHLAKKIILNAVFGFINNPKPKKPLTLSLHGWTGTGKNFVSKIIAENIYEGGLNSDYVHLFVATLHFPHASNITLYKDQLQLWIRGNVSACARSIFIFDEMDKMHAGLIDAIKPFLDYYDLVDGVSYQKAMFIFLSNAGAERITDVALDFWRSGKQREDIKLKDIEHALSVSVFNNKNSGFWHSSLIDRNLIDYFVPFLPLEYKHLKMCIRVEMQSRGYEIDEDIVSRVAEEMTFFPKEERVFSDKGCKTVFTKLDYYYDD
Assay [9] has the same target. The assay can be described thus: small-molecule binders of mutant TOR1A in lysate, primary screen, cell lysate, small-molecule microarray, COS7 lysate, 635/667 nm fluorescence (AID 1150).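 Note: score pools 667 nm emission and signal to noise measuring lysate protein binding.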 The note with it: COS7 hTOR1A mutant lysate, 635 nm fluorescence, higher = more signal.
In assay [10] the test system is Sonic hedgehog protein (Shh). The assay can be described thus: small-molecule binders of Shh protein, primary screen, biochemical, small-molecule microarray, 635/667 nm fluorescence (AID 1151).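 Note: Shh protein binding to compounds spotted on small-molecule microarray slides; score combines spot fluorescence intensity with signal-to-noise across triplicate slides.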 The note with it: small-molecule microarray binding, 635 nm fluorescence; higher = more signal.
Assay [11] is described as follows: E. coli DRC41 culture turbidity changes, primary screen, E. coli filamentation inducer project, strain DRC41, OD650, 48 h (AID 1152).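 Note: E. coli MC1000 strain DRC41 lacking acrAB efflux pump and sulA.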 The note with it: E. coli DRC41 (acrAB sulA), higher = more signal, called active from +8 up or from −8 down.
Assay [12] in a line: small-molecule binders of probe aLefty1, primary screen, biochemical, small-molecule microarray, 635/667 nm fluorescence (AID 1153).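 Note: score merges spot fluorescence with signal-to-noise ratio from the scanned slide images.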 The note with it: higher = more signal.
A short description of assay [13]: PSAC antagonists in infected red cells, primary screen, cell-based, P. falciparum Indochina, OD700, 1 h (AID 1154). The note with it: P. falciparum Indochina infected RBC osmotic lysis, higher = more signal, called active from +8 up or from −8 down.
Assay [14] in a line: PSAC antagonists in infected red cells, primary screen, cell-based, P. falciparum Indochina, OD700, 2 h (AID 1155).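 Note: lysis reports solute entry through the parasite surface anion channel PSAC; channel blockers reduce lysis of infected cells.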 The note with it: P. falciparum Indochina infected erythrocytes, osmotic lysis OD700; higher = more signal, called active from +8 up or from −8 down.
The nature of assay [15]: osmotic lysis modulators in infected erythrocytes, primary screen, PSAC antagonist project, cell-based, P. falciparum Indochina, OD700, 3 h (AID 1156). The note with it: higher = more signal, called active from +8 up or from −8 down.
A short description of assay [16]: PSAC antagonists in infected red cells, primary screen, cell-based, P. falciparum Indochina, OD700, 18 h (AID 1157). The note with it: P. falciparum Indochina infected erythrocytes, osmotic lysis OD700, 18 h; higher = more signal, called active from +8 up or from −8 down.
Assay [17] can be described thus: modulators of S6 phosphorylation in cells, primary screen, cell-based, A549, cytoblot, luminescence, serum-stimulated (AID 1158).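 Note: serum-stimulated A549 lung adenocarcinoma cells; signal is phosphorylated S6 detected by cytoblot immunostaining with HRP secondary.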 The note with it: A549 phospho-S6 cytoblot, 5 h, higher = more signal.
Assay [18] concerns the target NADPH oxidase 2 (Homo sapiens) (UniProt P04839). In words: NOX2-dependent H2O2 signal modulators, primary screen, NOX inhibitor project, cell-based, HEK293-NOX2, PMA-stimulated, Amplex Red fluorescence (AID 1159). Note: test concentration not given here. The note with it: 45 min, higher = more signal, called active from +8 up or from −8 down.
The target of assay [19] is NADPH oxidase 4 (Homo sapiens) (UniProt Q9NPH5). In words: NOX4-dependent H2O2 signal modulators, primary screen, NOX inhibitor project, cell-based, HEK293-NOX4, tetracycline-induced, Amplex Red fluorescence (AID 1160). The note with it: 45 min, higher = more signal, called active from +8 up or from −8 down.
Sequence of NADPH oxidase 4 (Homo sapiens) (Q9NPH5 whole entry, looked up): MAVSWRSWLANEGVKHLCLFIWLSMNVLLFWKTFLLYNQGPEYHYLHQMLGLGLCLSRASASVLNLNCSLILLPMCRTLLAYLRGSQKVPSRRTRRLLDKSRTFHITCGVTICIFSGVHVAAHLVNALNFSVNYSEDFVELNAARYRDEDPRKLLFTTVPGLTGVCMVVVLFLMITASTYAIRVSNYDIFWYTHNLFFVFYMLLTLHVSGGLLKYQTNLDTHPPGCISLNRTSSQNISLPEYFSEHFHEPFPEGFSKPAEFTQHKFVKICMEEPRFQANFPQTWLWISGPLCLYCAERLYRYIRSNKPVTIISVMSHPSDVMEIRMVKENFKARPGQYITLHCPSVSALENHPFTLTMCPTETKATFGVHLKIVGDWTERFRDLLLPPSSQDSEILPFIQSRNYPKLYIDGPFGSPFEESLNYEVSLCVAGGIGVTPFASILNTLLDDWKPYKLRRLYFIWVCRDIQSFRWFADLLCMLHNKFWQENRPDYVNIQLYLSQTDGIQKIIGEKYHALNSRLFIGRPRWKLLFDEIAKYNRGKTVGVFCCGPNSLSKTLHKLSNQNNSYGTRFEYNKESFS
Assay [20] has as its target NADPH oxidase 5 (Homo sapiens) (UniProt Q96PH1). The assay can be described thus: NOX5-dependent H2O2 signal modulators, primary screen, NOX inhibitor project, cell-based, HEK293-NOX5, Amplex Red fluorescence (AID 1161). The note with it: HEK293-NOX5, ionomycin, 45 min, higher = more signal.

Sequence of NADPH oxidase 5 (Homo sapiens) (Q96PH1 whole entry, looked up): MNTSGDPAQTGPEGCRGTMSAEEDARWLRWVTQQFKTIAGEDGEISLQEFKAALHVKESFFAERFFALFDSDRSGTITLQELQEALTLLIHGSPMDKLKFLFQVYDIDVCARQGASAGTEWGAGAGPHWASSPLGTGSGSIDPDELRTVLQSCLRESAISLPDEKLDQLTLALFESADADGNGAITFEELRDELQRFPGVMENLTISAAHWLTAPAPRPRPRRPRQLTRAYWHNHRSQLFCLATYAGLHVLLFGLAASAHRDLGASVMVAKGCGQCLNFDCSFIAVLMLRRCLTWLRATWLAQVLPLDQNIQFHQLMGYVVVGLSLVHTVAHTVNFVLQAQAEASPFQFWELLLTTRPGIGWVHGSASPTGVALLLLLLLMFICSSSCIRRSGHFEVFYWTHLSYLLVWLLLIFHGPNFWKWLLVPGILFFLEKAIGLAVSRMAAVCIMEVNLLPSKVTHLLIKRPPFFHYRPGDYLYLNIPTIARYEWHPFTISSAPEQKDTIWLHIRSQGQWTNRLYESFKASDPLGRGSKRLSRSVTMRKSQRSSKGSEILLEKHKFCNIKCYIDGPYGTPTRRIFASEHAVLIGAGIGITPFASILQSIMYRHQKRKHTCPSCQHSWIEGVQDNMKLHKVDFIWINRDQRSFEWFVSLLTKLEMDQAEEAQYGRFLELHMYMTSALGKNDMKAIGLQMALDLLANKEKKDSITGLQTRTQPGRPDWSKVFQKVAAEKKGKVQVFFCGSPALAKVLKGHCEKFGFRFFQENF
Sequence of NADPH oxidase 2 (Homo sapiens) (P04839 whole entry, looked up): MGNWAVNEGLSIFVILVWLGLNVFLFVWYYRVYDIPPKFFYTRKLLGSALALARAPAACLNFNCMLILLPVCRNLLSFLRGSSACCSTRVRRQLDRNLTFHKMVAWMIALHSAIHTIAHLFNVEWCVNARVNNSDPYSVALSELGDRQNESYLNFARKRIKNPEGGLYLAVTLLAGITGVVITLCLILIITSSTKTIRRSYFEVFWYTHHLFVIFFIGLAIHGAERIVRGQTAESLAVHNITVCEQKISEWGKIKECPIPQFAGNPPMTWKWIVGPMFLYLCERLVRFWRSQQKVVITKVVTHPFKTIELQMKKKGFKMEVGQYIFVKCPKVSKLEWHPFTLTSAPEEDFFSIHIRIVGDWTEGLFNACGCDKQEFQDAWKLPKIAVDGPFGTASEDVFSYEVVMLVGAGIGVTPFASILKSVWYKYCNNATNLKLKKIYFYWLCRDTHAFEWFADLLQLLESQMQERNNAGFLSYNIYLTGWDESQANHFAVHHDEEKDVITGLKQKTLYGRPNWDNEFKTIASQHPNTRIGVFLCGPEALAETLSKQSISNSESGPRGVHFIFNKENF

Turning to `COc1cc(NN2C(C(O)C3CCCCC3)C=CC3C(=O)N(C)C(=O)C32)cc(OC)c1OC` (stereo not given), the composite z-score was 0.265 in assay [1]; 2.2 in assay [6]; 0.502 in [7]; -0.176 with Torsin-1A (Homo sapiens) [8]; 0.358 with Torsin-1A (Homo sapiens) [9]; -0.68 in assay [10]. This compound also gave a composite z-score in assay [12] of 0.949. Besides, the z-score in assay [2] was 0.187 (inactive); in assay [3] it was 0.0648 (inactive); in [4] it was -0.133 (inactive); in assay [5], 0.454 (inactive); in assay [11], -1.27 (inactive); in assay [13], 0.713 (inactive). For the same compound, the z-score is 0.608 (inactive) in assay [14]; 0.917 (inactive) in assay [15]; 1.34 (inactive) in assay [16]; -0.723 in [17]; -0.904 (inactive) in assay [18]; -2.73 (inactive) in assay [19]. The same compound registered a z-score in assay [20] of -1.7.

`COc1cc2c(cc1O)C(c1ccc(CN3CCCC3)cc1)N(C)CC2` (stereo not given): the composite z-score in assay [1] is -0.0821; in assay [6], -0.317; in assay [7], -0.237; with Torsin-1A (Homo sapiens) [8] it was -0.508; with Torsin-1A (Homo sapiens) [9], 0.081; in assay [10], -0.0838. The compound also returned a composite z-score in [12] of -0.446. Moreover, the z-score in [2] is -0.383 (inactive); in assay [3], 0.374 (inactive); in assay [4], -0.231 (inactive); in assay [5] it was -0.0347 (inactive); in [11] it was 0.309 (inactive); in assay [13] it was 0.0334 (inactive). Besides, the z-score was -0.0719 (inactive) in [14]; 0.247 (inactive) in assay [15]; 0.0339 (inactive) in assay [16]; -0.364 in assay [17]; -1.63 (inactive) in [18]; -1.46 (inactive) in assay [19]. This compound returned a z-score in [20] of -1.22.

As to `Cc1cccc([C@H]2C[C@H]3C(I)=C[C@@H]2C(=O)[C@]32CO2)c1`, the composite z-score in assay [1] was -0.243; in assay [6] it was -0.0548; in [7], -0.0762; with Torsin-1A (Homo sapiens) [8] it was -0.404; with Torsin-1A (Homo sapiens) [9] it was -0.481; in assay [10], 0.0299. This compound gave a composite z-score in assay [12] of -0.0559. In addition, the z-score in assay [2] is -0.478 (inactive); in assay [3], -0.209 (inactive); in [4] it was 1.76 (inactive); in assay [5], 1.56 (inactive); in [11], -0.894 (inactive); in assay [13] it was -0.0459 (inactive). The z-score is 0.0962 (inactive) in assay [14]; 0.0129 (inactive) in [15]; -0.0624 (inactive) in [16]; 0.0314 in [17]; -0.942 (inactive) in [18]; -0.0919 (inactive) in [19]. Besides, the z-score in assay [20] is -0.835.

Turning to `C=C(COC)/C(=C/C[C@H](OC(C)=O)c1cccc(OCCO)c1)c1cnc2ccccc2c1`, the composite z-score in assay [1] was found to be 0.484; in [6] it was 1.46; in assay [7], 0.109; with Torsin-1A (Homo sapiens) [8] it was 1.24; with Torsin-1A (Homo sapiens) [9] it was 0.583; in assay [10], 2.11. The same compound came in with a composite z-score in [12] of 0.0999. In addition, the z-score was -0.184 (inactive) in assay [2]; 0.167 (inactive) in [3]; 3.72 (inactive) in assay [4]; 0.298 (inactive) in [5]; -0.339 (inactive) in assay [11]; 15.2 (active) in [13]. In addition, the z-score in assay [14] is 2.65 (inactive); in assay [15], 1.41 (inactive); in [16], 0.872 (inactive); in assay [17], -0.512; in assay [18], 0.373 (inactive); in [19] it was 0.228 (inactive). Also, the z-score in [20] is -0.167.
